From ChEMBL document CHEMBL2218924, “A broad activity screen in support of a chemogenomic map for kinase signalling research and drug discovery” (Biochem J, 2013)

target: Protein-tyrosine kinase 2-beta (Homo sapiens) (UniProt Q14289); details: at 10 µM
Sequence (Q14289 whole entry, looked up): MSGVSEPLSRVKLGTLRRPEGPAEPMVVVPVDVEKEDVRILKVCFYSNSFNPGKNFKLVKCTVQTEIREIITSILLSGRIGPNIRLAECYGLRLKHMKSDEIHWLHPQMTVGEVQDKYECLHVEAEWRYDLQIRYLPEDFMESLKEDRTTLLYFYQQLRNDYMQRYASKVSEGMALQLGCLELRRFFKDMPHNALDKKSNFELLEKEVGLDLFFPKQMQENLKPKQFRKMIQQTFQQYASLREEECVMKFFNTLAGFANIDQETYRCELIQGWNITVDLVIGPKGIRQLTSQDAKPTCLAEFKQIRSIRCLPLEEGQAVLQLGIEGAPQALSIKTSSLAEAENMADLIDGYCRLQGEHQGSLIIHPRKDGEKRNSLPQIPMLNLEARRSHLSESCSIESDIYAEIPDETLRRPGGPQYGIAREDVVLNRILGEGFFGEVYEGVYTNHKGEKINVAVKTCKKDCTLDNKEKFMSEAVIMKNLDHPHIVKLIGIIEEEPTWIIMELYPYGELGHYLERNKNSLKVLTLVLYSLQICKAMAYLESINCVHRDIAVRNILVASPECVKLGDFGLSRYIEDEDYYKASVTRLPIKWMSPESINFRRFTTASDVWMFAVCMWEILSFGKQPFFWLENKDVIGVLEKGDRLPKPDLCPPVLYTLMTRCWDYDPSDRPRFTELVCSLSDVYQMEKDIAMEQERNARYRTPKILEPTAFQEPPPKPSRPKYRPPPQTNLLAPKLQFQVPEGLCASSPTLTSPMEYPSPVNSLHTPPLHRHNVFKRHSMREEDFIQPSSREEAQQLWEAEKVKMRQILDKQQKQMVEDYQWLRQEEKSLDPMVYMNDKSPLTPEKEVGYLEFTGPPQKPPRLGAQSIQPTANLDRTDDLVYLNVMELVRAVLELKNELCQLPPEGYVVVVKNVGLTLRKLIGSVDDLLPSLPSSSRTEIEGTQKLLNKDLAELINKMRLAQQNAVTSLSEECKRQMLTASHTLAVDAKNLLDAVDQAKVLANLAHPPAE

| Compound | residual activity [%] |
| --- | --- |
| Oc1cccc(-c2nc(N3CCOCC3)c3oc4ncccc4c3n2)c1 | 95 |
| c1ccc(-c2cnc(Nc3ccc(OCCN4CCCC4)cc3)s2)cc1 | 43 |
| NCCNc1ncc(C(N)=O)c(Nc2cccc(C(F)(F)F)c2)n1 | 3 |
| O=C(c1cc2cc(O)ccc2[nH]1)c1cc2cc(O)ccc2[nH]1 | 20 |
| Cn1c2ccccc2c2c3c(c4c5ccccc5n(CCC#N)c4c21)CNC3=O | 4 |
| O=C(Nc1nc2ccccc2n1CCN1CCOCC1)c1cccc([N+](=O)[O-])c1 | 86 |
| N#C/C(=C\c1ccc(O)c(O)c1)C(=O)NCc1ccccc1 | 101 |
| COc1cc2c(cc1OC)-c1n[nH]c(Nc3cccc(F)c3)c1C2 | 32 |
| O=C(Nc1ccc(Cl)cc1)c1ccccc1NCc1ccncc1 | 74 |
| COc1ccc(CNC(=O)Nc2ncc([N+](=O)[O-])s2)cc1 | 77 |
| O=C1NC(=O)C(c2cn(CCCO)c3ncccc23)=C1c1cnccn1 | 79 |
| N#C/C(=C1/Nc2ccccc2S1)c1ccnc(NCCc2cccnc2)n1 | 58 |
| CCCCc1c(-c2ccc(OC)cc2)[nH]c2nccnc12 | 32 |
| O=C1Nc2ccccc2/C1=C\c1c(Cl)[nH]c2ccccc12 | 65 |
| Nc1nc(Nc2ccc(S(N)(=O)=O)cc2)nn1C(=O)c1c(F)cccc1F | 14 |
| CCN(CC)CCNC(=O)c1c(C)[nH]c(/C=C2\C(=O)Nc3ccc(Cl)cc32)c1C | 3 |
| O=C1NC(=O)C(c2c[nH]c3ccccc23)=C1c1c[nH]c2ccccc12 | 28 |
| COc1ccc2c(c1)c(C1=C(c3c[nH]c4ccccc34)C(=O)NC1=O)cn2CCCN(C)C | 32 |
| O=C1NC(=O)C(c2cn(CCCn3ccnc3)c3ccccc23)=C1Nc1ccccc1 | 81 |
| COc1cc2nccc(Oc3ccc(NC(=O)Nc4cc(C)on4)c(Cl)c3)c2cc1OC | 8 |

target: Receptor-interacting serine/threonine-protein kinase 2 (Homo sapiens) (UniProt O43353); details: at 1 µM
Sequence (O43353 whole entry): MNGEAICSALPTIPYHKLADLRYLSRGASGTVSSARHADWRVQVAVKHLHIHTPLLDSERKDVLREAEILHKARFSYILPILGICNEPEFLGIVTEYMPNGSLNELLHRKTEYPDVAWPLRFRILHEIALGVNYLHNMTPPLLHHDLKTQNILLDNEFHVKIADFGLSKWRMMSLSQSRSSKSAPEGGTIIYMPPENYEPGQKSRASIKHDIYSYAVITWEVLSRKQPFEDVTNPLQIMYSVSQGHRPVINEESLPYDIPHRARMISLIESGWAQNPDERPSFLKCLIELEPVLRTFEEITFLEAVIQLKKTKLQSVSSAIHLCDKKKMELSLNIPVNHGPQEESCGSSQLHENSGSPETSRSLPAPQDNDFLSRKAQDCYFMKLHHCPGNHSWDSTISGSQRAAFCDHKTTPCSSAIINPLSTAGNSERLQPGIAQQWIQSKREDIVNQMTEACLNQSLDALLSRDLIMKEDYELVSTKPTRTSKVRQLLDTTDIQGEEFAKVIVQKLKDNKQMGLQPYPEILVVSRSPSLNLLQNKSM

| Compound | residual activity [%] |
| --- | --- |
| O=c1c(-c2ccc(F)cc2)c(-c2ccncc2)[nH]n1-c1ccc(Cl)cc1 | 47 |
| Oc1cccc(-c2nc(N3CCOCC3)c3oc4ncccc4c3n2)c1 | 89 |
| c1ccc(-c2cnc(Nc3ccc(OCCN4CCCC4)cc3)s2)cc1 | 43 |
| O=C(c1cc2cc(O)ccc2[nH]1)c1cc2cc(O)ccc2[nH]1 | 18 |
| COc1cc2c(cc1OC)-c1n[nH]c(Nc3cccc(F)c3)c1C2 | 30 |
| CCN1/C(=C/C(C)=O)Sc2ccc(OC)cc21 | 71 |
| NC(=O)c1ccc(-c2nc(-c3ccc4c(c3)OCCO4)c(-c3ccccn3)[nH]2)cc1 | 55 |
| COc1ccc(CNC(=O)Nc2ncc([N+](=O)[O-])s2)cc1 | 79 |
| O=C1NC(=O)C(c2cn(CCCO)c3ncccc23)=C1c1cnccn1 | 94 |
| CCCCc1c(-c2ccc(OC)cc2)[nH]c2nccnc12 | 67 |
| O=C1Nc2ccccc2/C1=C\c1c(Cl)[nH]c2ccccc12 | 84 |
| Nc1nc(Nc2ccc(S(N)(=O)=O)cc2)nn1C(=O)c1c(F)cccc1F | 62 |
| CCN(CC)CCNC(=O)c1c(C)[nH]c(/C=C2\C(=O)Nc3ccc(Cl)cc32)c1C | 62 |
| O=C1NC(=O)C(c2cn(CCCn3ccnc3)c3ccccc23)=C1Nc1ccccc1 | 78 |
| COc1cc2nccc(Oc3ccc(NC(=O)Nc4cc(C)on4)c(Cl)c3)c2cc1OC | 21 |
| Nc1nccc(-c2c(-c3ccc(F)cc3)ncn2C2CCNCC2)n1 | 43 |
